What all share (design): scale not given: direction of the effect not stated beside the values
Assay [1] deals with Protein translocase subunit SecA (Escherichia coli (strain K12)) (UniProt P10408). Kind of assay: Assay to Identify E. coli SecA ATPase Inhibitors. Type of assay: functional. The following applies: 30 µM.
For assay [2], the target named is T1, Ubiquitin-activating enzyme e1, putative (Leishmania donovani (strain BPK282A1)) (UniProt E9BSI1).
T1 sequence (whole entry): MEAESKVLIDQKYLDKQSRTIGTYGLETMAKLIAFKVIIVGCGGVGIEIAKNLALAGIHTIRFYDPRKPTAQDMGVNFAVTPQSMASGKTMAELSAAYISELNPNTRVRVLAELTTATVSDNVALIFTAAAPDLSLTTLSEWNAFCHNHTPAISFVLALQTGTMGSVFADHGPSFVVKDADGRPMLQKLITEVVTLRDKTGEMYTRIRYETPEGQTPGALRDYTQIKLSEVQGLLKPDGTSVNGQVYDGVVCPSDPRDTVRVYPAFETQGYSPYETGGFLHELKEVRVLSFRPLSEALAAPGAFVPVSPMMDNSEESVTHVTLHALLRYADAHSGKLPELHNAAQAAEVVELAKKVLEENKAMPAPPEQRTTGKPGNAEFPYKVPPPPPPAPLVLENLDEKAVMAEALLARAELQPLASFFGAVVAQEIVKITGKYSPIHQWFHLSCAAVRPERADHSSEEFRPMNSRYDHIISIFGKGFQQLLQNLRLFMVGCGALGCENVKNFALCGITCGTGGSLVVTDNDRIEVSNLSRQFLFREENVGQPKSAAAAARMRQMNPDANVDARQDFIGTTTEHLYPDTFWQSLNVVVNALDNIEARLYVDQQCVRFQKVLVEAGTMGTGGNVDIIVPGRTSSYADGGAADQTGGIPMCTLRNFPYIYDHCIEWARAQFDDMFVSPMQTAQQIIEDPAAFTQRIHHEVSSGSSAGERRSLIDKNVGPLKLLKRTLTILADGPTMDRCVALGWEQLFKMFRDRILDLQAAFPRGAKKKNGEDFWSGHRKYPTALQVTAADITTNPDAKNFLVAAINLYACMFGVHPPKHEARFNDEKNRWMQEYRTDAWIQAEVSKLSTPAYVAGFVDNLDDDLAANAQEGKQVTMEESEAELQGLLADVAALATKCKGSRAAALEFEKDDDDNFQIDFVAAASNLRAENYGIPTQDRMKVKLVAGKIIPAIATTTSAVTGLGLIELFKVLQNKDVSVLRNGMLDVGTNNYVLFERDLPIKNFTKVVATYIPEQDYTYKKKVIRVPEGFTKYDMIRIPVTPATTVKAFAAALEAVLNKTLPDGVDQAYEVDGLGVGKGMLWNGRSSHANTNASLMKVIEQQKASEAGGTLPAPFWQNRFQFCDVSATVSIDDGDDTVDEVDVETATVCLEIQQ
The assay can be described thus: Leishmania donovani Ubiquitin Activating Enzyme (LdE1). To be noted: 30 µM. Type of assay: functional.

Assay [3] deals with AMP-activated protein kinase, AMPK (Homo sapiens) (UniProt P54646+O43741+P54619+Q9UGJ0+Q9Y478+Q13131+Q9UGI9). The assay can be described thus: AMP-dependent Kinase enzyme assay. An in vitro enzyme assay that detects ADP turnover that is directly proportional to AMPK activity. This uses naive AMPK that is activated during the assay with MK-8722. To be noted: 30 µM. Type of assay: functional.

The target of assay [4] is Sialic acid-binding Ig-like lectin 9 (Homo sapiens) (UniProt Q9Y336). The assay can be described thus: Hs-Siglec9 ALPHAscreen SOP 20170721. To be noted: 10 µM. For orientation: Alpha assays give light when donor and acceptor beads are brought close together.
Chain of Sialic acid-binding Ig-like lectin 9 (Homo sapiens) (Q9Y336 whole entry): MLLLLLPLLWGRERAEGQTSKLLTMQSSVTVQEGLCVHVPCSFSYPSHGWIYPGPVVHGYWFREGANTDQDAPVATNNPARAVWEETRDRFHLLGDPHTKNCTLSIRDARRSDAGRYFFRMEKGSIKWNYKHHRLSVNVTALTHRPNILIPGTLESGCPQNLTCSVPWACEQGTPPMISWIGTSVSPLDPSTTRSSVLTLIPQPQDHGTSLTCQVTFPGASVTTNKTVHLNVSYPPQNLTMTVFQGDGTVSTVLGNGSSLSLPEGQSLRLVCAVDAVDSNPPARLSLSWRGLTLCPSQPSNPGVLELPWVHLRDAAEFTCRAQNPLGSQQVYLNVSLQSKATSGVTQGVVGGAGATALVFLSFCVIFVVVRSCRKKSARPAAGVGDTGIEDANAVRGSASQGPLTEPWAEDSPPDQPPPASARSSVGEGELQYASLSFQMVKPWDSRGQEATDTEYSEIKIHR
Assay [5] deals with Trypanosoma cruzi. Kind of assay: Trypanosoma cruzi phosphomannomutase and mannose-1-phosphate guanylyltransferase assay. Type of assay: functional. The following applies: 10 µM.
Assay [6] addresses T2, Arginase-2, mitochondrial (Homo sapiens) (UniProt P78540).
T2 sequence (whole entry): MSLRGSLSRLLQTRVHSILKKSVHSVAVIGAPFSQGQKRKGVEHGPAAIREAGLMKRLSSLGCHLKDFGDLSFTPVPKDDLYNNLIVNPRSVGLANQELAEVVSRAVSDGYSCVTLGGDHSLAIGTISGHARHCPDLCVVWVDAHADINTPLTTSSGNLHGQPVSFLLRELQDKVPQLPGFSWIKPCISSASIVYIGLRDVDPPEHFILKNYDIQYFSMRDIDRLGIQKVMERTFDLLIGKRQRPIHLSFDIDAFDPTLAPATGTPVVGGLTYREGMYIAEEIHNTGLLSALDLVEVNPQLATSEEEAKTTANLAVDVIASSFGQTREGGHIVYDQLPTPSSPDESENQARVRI
The assay can be described thus: in vitro enzyme assay to detect the production of urea directly proportional to the activity of Arginase II. Note: in the data most compounds retested in dose-response had high values. Type of assay: functional. To be noted: 33.3 µM.

Assay [7] addresses T3, Proteasome subunit beta (Trypanosoma cruzi) (UniProt O96673).
T3 sequence (whole entry): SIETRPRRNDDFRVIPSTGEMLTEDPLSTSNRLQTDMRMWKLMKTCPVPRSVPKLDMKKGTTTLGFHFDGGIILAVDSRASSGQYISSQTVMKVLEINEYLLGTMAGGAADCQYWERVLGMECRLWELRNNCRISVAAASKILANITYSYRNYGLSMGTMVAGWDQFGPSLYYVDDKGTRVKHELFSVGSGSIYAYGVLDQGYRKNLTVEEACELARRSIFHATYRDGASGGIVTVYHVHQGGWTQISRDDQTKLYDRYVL
Kind of assay: Trypanosoma cruzi proteasome chymotrypsin-like activity (TcProtChymo) assay. Note: in the data most compounds retested in dose-response had high values. Type of assay: functional. To be noted: 9.37 µM.

Assay [8] concerns N/A. Kind of assay: Trypanosoma cruzi proteasome luciferase counter-screen. Type of assay: functional. The following applies: 9.37 µM.
Assay [9] is filed under the species Homo sapiens. The assay can be described thus: To identify inhibition of the IFN signalling (Jak-Stat) pathway via expression of an eGFP reporter gene under the control of an IFN-stimulated response element (ISRE) containing MxA promoter. Type of assay: functional. The following applies: 30 µM. On the technique in general: A reporter such as luciferase makes a cellular process visible.

Assay [10] deals with T4, Tyrosyl-tRNA synthetase, putative (Trypanosoma cruzi (strain CL Brener)) (UniProt Q4DSP6).
T4 sequence (whole entry): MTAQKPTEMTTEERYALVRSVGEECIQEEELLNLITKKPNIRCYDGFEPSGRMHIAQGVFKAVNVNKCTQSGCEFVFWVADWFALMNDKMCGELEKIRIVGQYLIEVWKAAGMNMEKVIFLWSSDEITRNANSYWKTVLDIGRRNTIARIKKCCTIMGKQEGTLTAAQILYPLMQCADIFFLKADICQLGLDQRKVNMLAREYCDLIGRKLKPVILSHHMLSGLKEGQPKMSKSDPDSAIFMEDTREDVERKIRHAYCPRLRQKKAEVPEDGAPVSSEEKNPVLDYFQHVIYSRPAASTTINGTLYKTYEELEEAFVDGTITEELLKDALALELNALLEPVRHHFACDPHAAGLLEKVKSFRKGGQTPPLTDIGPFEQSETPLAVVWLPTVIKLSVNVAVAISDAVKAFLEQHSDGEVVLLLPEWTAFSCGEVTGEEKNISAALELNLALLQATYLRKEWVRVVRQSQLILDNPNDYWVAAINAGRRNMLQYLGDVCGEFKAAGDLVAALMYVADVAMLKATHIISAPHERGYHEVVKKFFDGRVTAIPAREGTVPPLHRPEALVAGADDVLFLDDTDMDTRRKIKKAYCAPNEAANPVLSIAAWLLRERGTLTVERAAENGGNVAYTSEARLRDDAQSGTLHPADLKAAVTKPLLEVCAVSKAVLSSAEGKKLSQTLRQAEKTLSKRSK
Kind of assay: Trypanosoma cruzi tyrosyl tRNA synthetase (TcYRS) _High Tyrosine SOP. Note: in the data most compounds retested in dose-response had high values. The following applies: 30 µM. Type of assay: functional.

Assay [11] has as its target T4, Tyrosyl-tRNA synthetase, putative (Trypanosoma cruzi (strain CL Brener)). The assay can be described thus: Trypanosoma cruzi tyrosyl tRNA synthetase (TcYRS) SOP. Type of assay: functional. The following applies: 30 µM.
Assay [12] deals with Chromo domain-containing protein 1 (Saccharomyces cerevisiae (strain ATCC 204508 / S288c) (Baker's yeast)) (UniProt P32657). Kind of assay: ScCHD-1 Enzyme Inhibition Assay. Note: in the data most compounds retested in dose-response had high values. To be noted: 30 µM. Type of assay: functional.
Chain of Chromo domain-containing protein 1 (Saccharomyces cerevisiae (strain ATCC 204508 / S288c) (Baker's yeast)) (P32657 whole entry, the tested form may be a part): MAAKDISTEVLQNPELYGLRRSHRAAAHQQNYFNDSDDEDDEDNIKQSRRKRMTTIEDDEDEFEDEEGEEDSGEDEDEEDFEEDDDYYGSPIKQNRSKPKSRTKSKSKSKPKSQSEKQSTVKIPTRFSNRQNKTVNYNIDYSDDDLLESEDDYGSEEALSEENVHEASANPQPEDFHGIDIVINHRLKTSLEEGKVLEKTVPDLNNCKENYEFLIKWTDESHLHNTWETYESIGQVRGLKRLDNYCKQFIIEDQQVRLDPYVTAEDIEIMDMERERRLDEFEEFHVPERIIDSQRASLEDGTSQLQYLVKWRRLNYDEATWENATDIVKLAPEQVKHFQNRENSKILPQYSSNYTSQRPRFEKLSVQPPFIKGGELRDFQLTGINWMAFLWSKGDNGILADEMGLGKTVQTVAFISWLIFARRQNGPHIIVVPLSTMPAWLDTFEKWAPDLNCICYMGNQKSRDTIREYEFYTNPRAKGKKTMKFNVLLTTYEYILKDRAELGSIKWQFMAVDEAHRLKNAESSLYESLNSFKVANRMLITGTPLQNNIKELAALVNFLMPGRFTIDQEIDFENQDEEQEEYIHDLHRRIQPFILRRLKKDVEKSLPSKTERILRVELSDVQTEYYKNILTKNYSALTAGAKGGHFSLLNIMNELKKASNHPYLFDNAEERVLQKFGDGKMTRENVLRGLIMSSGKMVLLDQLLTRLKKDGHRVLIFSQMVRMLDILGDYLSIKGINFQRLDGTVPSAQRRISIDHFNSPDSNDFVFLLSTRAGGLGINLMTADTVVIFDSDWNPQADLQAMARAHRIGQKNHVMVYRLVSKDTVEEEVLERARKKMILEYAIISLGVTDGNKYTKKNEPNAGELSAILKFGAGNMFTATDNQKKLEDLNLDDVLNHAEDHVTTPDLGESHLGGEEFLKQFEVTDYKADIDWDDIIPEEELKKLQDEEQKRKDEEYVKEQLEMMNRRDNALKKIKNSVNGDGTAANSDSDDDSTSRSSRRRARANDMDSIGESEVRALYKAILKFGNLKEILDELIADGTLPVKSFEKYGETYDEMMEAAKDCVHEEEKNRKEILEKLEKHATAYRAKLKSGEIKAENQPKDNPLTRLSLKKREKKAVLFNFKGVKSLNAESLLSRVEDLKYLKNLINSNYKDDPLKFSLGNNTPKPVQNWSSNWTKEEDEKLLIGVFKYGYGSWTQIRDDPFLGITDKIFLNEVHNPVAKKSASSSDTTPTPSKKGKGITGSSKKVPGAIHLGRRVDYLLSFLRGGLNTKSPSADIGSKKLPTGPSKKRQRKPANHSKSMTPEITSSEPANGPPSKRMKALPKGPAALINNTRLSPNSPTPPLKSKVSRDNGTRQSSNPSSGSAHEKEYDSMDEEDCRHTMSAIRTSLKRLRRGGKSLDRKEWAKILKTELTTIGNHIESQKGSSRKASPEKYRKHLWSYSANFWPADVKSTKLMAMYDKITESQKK

This note sets out measurements from ChEMBL document CHEMBL3988442, “University of Dundee, Small-Polar-MMV Screening Library” (2021).

Values joined by “and” are separate entries in the source; they are usually repeats but may differ in a detail not shown here. Equal values may be shown once. For part of these data: Entries with a potency or affinity are not part of this list.

Chain of Protein translocase subunit SecA (Escherichia coli (strain K12)) (P10408 whole entry): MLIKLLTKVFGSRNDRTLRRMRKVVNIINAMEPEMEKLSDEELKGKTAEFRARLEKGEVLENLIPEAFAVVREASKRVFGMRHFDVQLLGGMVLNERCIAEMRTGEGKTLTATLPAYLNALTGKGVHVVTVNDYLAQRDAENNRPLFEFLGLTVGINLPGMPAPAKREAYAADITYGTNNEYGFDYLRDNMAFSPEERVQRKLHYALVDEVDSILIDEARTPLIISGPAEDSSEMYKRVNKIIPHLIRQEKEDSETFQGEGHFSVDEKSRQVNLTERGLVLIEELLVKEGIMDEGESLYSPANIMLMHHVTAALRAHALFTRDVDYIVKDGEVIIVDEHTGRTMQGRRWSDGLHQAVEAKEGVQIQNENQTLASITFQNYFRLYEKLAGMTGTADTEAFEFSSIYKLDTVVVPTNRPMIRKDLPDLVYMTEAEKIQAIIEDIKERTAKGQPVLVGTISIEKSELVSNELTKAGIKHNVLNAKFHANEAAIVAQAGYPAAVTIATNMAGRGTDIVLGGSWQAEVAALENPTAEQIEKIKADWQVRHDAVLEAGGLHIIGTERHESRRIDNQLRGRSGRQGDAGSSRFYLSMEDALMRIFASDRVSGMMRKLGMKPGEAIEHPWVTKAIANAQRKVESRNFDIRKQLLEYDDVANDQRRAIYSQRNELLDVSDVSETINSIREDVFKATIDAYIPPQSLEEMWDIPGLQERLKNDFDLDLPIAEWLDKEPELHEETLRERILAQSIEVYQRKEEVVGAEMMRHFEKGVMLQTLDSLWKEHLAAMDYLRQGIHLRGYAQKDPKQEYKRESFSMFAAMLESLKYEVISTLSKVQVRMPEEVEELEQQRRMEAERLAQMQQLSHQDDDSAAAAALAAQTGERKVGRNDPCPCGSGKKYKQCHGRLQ

With `CN1CCCC1c1ccc(C(=O)N2CCc3ccccc3C2)s1` (stereo not drawn), the Percent Effect in assay [1] is -3.53%; in assay [2], -16.2%; in assay [3], 2.64%; in [4], -7.08%; in assay [5] it was -3.81%; in assay [6] it was -2.73%. Besides, the Percent Effect in assay [7] was 74.8% and 75.3% and 64.5%; in assay [8], 44.8% and 43.9%; in [9] it was 16.1%; in assay [10] it was 3.23%; in assay [11] it was -3.7%; in assay [12], 7.75%.

`Cc1cc(C(C)C(=O)N2CCCN(Cc3cscn3)CC2)c(C)o1` (stereo not drawn): the Percent Effect in [1] is -0.889%; in [2], 21.1%; in assay [3], -6.33%; in [4], 21.4%; in assay [5], 1.5%; in [6], -4.98%. The Percent Effect in [7] is 31.9% and 34.8% and 34.4%; in [8] it was 4.24% and 9.24%; in assay [9] it was 23.1%; in [10] it was 3.43%; in assay [11] it was 17.1%; in assay [12], -9.64%.

On to `CCOCCCn1c(NC(=O)c2scnc2C)nc2ccccc21`, for which the Percent Effect was -9.29% in assay [1]; -5.2% in assay [2]; -17.4% in assay [3]; 23.1% in assay [4]; 11.1% in assay [5]; 4.27% in [6]. For the same compound, the Percent Effect in assay [7] is 92.3% and 90% and 93.7%; in assay [8], 69.6% and 70.1%; in assay [9], 68.6%; in assay [10], 7.77%; in assay [11] it was 21.9%; in assay [12], 72.8%.

Consider `Cc1ccc(S(=O)(=O)Nc2ccc(-n3cccc3C(=O)O)c(C)c2)s1`, for which the Percent Effect was -4.28% in assay [1]; 5.26% in [2]; 12.2% in assay [3]; 2.35% in [4]; -5.55% in [5]; 9.47% in assay [6]. The Percent Effect in [7] was 29.7% and 25.9% and 32.3%; in [8] it was 14.7% and 12.8%; in assay [9], -7.51%; in assay [10], -9.57%; in assay [11], -15.6%; in [12], 4.9%.

Turning to `Cc1ccc(NC2CCN(C(=O)CCc3ccco3)CC2)nn1`, the Percent Effect in assay [1] was -5.56%; in assay [2], 2.7%; in assay [3], 6.46%; in [4], 1.2%; in assay [5], 0.836%; in assay [6] it was 0.554%. The Percent Effect was 21.9% and 32.9% and 29.3% in [7]; -1.73% and 1.88% in [8]; 8.89% in assay [9]; 11.9% in assay [10]; -1.22% in assay [11]; 0.23% in [12].

On to `Cc1noc([C@H]2C[C@H]3OCC[C@H]3N(Cc3ccc4c(c3)OCO4)C2)n1`, for which the Percent Effect in [1] is -1.12%; in assay [2] it was 13.5%; in assay [3] it was 5.01%; in assay [4] it was -6.24%; in assay [5], -0.88%; in assay [6], 6.05%. Moreover, the Percent Effect is 11.4% and 30.6% and 12.5% in assay [7]; 7.96% and 8.15% in assay [8]; -2.22% in assay [9]; 5.41% in assay [10]; 17.9% in assay [11]; -3.92% in [12].

As to `O=C(c1ccc(C2CCCO2)s1)N1Cc2ccccc2C1` (stereo not drawn), the Percent Effect is -2.89% in [1]; -2.7% in assay [2]; -1.29% in assay [3]; 1.79% in [4]; -4.25% in assay [5]; -2.86% in [6]. Also, the Percent Effect is 55.5% and 35.5% and 40.2% in [7]; 23.5% and 18.5% in [8]; -5.94% in assay [9]; -2.65% in [10]; 0% in [11]; 2.95% in assay [12].

As to `O=C(Nc1ccccn1)C1CC(=O)N(Cc2ccccn2)C1` (stereo not drawn), the Percent Effect in assay [1] is -2.05%; in assay [2], 15.8%; in assay [3] it was 1.82%; in assay [4], 8.62%; in [5] it was -4.97%; in assay [6], 2.37%. For the same compound, the Percent Effect in assay [7] is 26.3% and 37.5% and 33.2%; in assay [8], 28% and 30%; in assay [9] it was -8.07%; in assay [10], 3.19%; in assay [11], 7.79%; in assay [12], -4%.

For the compound `Cc1ccc(S(=O)(=O)N2CCc3nc(C4CCNCC4)ncc3C2)cc1`, the Percent Effect in assay [1] was -3.69%; in assay [2], 9.46%; in [3], -15.7%; in assay [4], 1.15%; in assay [5] it was 2.77%; in assay [6] it was -4.41%. Also, the Percent Effect in assay [7] is 21.6% and 22.5% and 38.9%; in assay [8], 8.48% and 9.51%; in [9] it was 9.56%; in assay [10], 17.2%; in assay [11] it was 24.7%; in assay [12], -21.4%.
